697 NFkB inh: lowers PMA/ionomycin-induced NF-kB signal in 697 B cells | 697 B-cell NF-kB luciferase reporter, 16 h | inhibition, % at 4 µM | hit rate 0.33% among 330,000; in the data active = inhibition above about 35%
Beta apoptosis: blocks beta cell apoptosis; INS-1E cytokine-induced death, ATP luminescence, 48 h; percent of positive-control rescue, neutral wells zero; protection from apoptosis, % (no concentration beside the values); hit rate 0.8% among 300,000; AID 435005;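 active = Every replicate reaches about 75%, or at least half do and their mean reaches it too, limit read from the data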;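 also: 0% = cytokine-treated negative control wells and 100% = positive control rescue; higher means more ATP so stronger rescue from cytokine killing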
NTR1 agonist: activates human neurotensin receptor 1; NTR1-U2OS beta-arrestin-GFP spot imaging, agonist mode; P30989; hit rate 0.17% among 330,000; AID 493036; activation, % at 20 µM;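 active = activation at or above 40% of the spot to cytoplasm intensity ratio, with at least 20 cells analyzed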;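 also: 0% = DMSO without peptide and 100% = 100 nM NTR1 peptide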
Mdm2 MdmX PPI: human Mdm2/MdmX binding inhibition. O15151+Q00987. SaOS-2 split-luciferase Mdm2/MdmX complementation, luminescence. inhibition, % at 8 µM. hit rate 3% among 330,000. AID 485346;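 active = inhibition of at least 50% at 8 µM in the primary screen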
Target sequence (O15151 whole entry, looked up): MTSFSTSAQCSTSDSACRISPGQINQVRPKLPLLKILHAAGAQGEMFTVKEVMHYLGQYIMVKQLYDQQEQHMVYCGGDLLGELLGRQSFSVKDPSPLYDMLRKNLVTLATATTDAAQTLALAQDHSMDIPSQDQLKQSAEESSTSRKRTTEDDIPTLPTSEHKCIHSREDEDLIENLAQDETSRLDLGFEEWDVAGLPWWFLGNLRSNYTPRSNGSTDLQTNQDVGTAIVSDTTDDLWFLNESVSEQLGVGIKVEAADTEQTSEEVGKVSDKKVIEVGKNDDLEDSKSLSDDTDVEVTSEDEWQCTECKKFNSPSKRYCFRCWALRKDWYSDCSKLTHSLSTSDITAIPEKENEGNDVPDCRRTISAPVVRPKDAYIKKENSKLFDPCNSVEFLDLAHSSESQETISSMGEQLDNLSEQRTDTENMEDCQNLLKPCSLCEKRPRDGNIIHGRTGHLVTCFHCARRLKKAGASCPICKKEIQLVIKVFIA
Target sequence (Q00987 whole entry, looked up): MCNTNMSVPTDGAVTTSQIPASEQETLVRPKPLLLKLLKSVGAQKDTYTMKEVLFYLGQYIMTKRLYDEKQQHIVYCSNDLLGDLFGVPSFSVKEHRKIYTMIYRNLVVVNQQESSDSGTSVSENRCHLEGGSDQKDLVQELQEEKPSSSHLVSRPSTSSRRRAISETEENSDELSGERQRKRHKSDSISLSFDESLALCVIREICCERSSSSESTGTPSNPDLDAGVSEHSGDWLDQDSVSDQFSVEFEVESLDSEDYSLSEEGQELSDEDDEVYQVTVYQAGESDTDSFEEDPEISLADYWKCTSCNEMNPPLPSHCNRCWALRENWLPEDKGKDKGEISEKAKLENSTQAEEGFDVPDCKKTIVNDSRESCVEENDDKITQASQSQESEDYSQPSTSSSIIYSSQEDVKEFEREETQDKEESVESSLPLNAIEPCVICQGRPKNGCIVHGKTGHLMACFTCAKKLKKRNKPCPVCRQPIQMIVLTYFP
A1 inh: inhibitors of the anti-apoptotic protein A1, read as caspase activation | hit rate 0.066% among 330,000 | caspase activation, % (test concentration not listed) | MEF A1-2A-BIM cells, Caspase-Glo 3/7 luminescence, 3 h; percent of clofoctol response, vehicle zero;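 active = over half of replicate activation scores above 10%, or exactly half above 10 with the replicate mean above 10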
Jurkat NFkB inh: lowers PMA/ionomycin-induced NF-kB signal in Jurkat cells | PMA/ionomycin-induced NF-kB luciferase reporter, luminescence | hit rate 0.53% among 330,000 | AID 435003 | inhibition, % at 4 µM; in the data active = inhibition above about 50%
Mdm2 MdmX conf: confirmation of human Mdm2/MdmX interaction inhibitors; Mdm2-MdmX binding, luminescent assay; inhibition, % at 8 µM; shares compounds with Mdm2 MdmX PPI; hit rate 55% among 10,000; in the data active = inhibition above about 40%
Full FLuc ctr: counter-screen for Mdm2/MdmX inhibitors: full-length luciferase; shares compounds with Mdm2 MdmX PPI; hit rate 77% among 6,200; AID 504607; inhibition, % at 8 µM; SaOS-2 full-length luciferase counterscreen, luminescence;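 active = mean inhibition at 8 µM reaching about 37%, which flags the compound as non-specific, limit read from the data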;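 also: p53-null SaOS-2 cells with luciferase driven by a doxycycline-inducible promoter; compound on cells about two nights before reading with doxycycline added after day one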
NTR1 ag confirm: confirmation of agonists of human NTR1; shares compounds with NTR1 agonist; NTR1-U2OS beta-arrestin-GFP translocation imaging; activation, % at 20 µM; hit rate 38% among 480;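 active = mean activation at 20 µM of at least 40%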;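 also: 0% = DMSO without peptide and 100% = 100 nM NTR1 peptide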
An asterisk follows results filed as active; nt = not tested or not shown. Hits are enriched below; roughly 3.8% of the tested compounds scored in any of these assays.

SMILES	697 NFkB inh	Beta apoptosis	NTR1 agonist	Mdm2 MdmX PPI	A1 inh	Jurkat NFkB inh	Mdm2 MdmX conf	NTR1 ag confirm	others
CCOC(=O)c1sc2nc(N3CCOCC3)c3c(c2c1N)CC(C(C)C)OC3 (centres undefined)	-11	-4	0	-11	0	-11	nt	nt
COC(=O)c1ccc(NC(=O)CSc2nncn2-c2ccccn2)cc1	6	-2	2	5	0	8	nt	nt
COc1ccc(OCc2cc(C(=O)N[C@H]3CCCCNC3=O)no2)c(Cl)c1	-47	7	0	1	0	-42	nt	nt
COc1ccc(-c2csc(N3CCN(c4cc(C)nc5ccccc45)CC3)n2)cc1OC	-15	-2	44*	96*	1	30	58*	42*	Full FLuc ctr=74*
COc1cc(C(=O)/C=C/c2cccnc2)c([N+](=O)[O-])cc1OC	11	-6	42*	55*	1	17	20	47*
Cc1cc2c(N=NC(=O)C3CC3c3ccccc3)c(O)[nH]c2cc1Br (centres undefined)	-19	-2	42*	54*	1	7	-8	26
O=C(Cc1ccc(F)cc1)N[C@@H]1c2ccccc2CC[C@@H]1OCc1ccccc1	10	nt	4	49	nt	nt	nt	nt
C#CCOCCOCCOCCNc1nc(N2CCN(C(=O)CCCCCCCCCCNC(=O)[C@H](CCC(=O)O)n3cc(CCCCCN)nn3)CC2)nc(N2CCN(C(=O)CCCCCCCCCCNC(=O)[C@@H]([C@H](C)O)n3cc(C)nn3)CC2)n1	-3	-4	1	22	1	-19	nt	nt
COc1ccc(OC[C@@H](O)CNC(=O)c2cccc3c2C(=O)c2ccc(-c4ccc(F)cc4OCc4ccccc4)cc2S3(=O)=O)cc1	-25	0	0	13	0	-1	nt	nt
CN(Cc1ccccc1)C(=O)CCS(=O)(=O)c1cc2c(cc1Cl)NC(=O)CO2	-2	8	0	13	0	-3	nt	nt
CN(C)S(=O)(=O)c1ccc(-c2csc(N/N=C/c3ccc(O)cc3)n2)cc1	2	14	52*	100*	-1	21	83*	55*	Full FLuc ctr=38*
O=C1c2ccc(Cl)cc2S(=O)(=O)c2cccc(C(=O)N3CCC(Cc4ccccc4)CC3)c21	14	3	52*	68*	0	-1	-3	80*
OC(CNCC(c1ccc(Cl)cc1Cl)c1c[nH]c2ccccc12)c1ccccc1 (centres undefined)	3	68	59*	97*	2	-9	80*	44*	Full FLuc ctr=46*
CN(C(=O)c1ccccc1C(=O)OCC(=O)c1ccc(Br)cc1)c1ccccc1	-12	2	2	-26	1	8	nt	nt
CC(C)(C)C(=O)Nc1ccnn1C1CCN(C(=O)c2ccc(Cl)cc2F)CC1	-30	1	1	9	1	0	nt	nt
COc1ccc(C=C2C=C(C(C)(C)C)C(=O)C(C(C)(C)C)=C2)cc1OC	-82	-4	41*	100*	11*	-38	18	16
Cc1cc(C(=O)CSc2nnc(-c3ccccc3)o2)c(C)n1CC1COc2ccccc2O1 (centres undefined)	9	8	8	27	-1	-8	nt	nt
CN(C)S(=O)(=O)c1ccc(-c2csc(N/N=C/c3ccco3)n2)cc1	-59	20	71*	72*	0	31	36	78*
CCOC(=O)C1=CN(Cc2cccc(-c3cccnc3)c2)S(=O)(=O)N(C)C1C (centres undefined)	-19	nt	1	-9	nt	nt	nt	nt
CCOC(=O)C1Nc2ccc(C(F)(F)F)cc2C2c3ccccc3CC12 (centres undefined)	26	-2	56*	97*	0	6	70*	7	Full FLuc ctr=43*
O=C(Nc1cc(S(=O)(=O)N2CCOCC2)ccc1N1CCOCC1)c1ccc([N+](=O)[O-])s1	6	1	4	37	0	17	nt	nt
CCCOc1cc(N)ccc1C(=O)OCCN(CC)CC	17	nt	-1	3	-1	2	nt	nt
O=C(Nc1ccc(N2CCOCC2)cc1N1CCOCC1)c1ccc(Br)cc1	13	-15	0	23	-1	-5	nt	nt
O=C(CSc1nnc(Nc2ccccc2)s1)NCC1CCCO1 (centres undefined)	-14	-1	1	-6	1	-11	nt	nt
COc1ccccc1S(=O)(=O)N1CCNC(=O)C1	7	-6	1	16	1	6	nt	nt
SMILES	697 NFkB inh	Beta apoptosis	NTR1 agonist	Mdm2 MdmX PPI	A1 inh	Jurkat NFkB inh	Mdm2 MdmX conf	NTR1 ag confirm	others
O=C(Nc1ccc(Oc2c(F)c(F)c(F)c(F)c2F)cc1)OC1CCN2Cc3ccccc3N=C12 (centres undefined)	-54	71	40*	68*	0	12	29	54*
Cc1ccc(-c2csc3ncnc(Sc4nnc(CN5CCCCCC5=O)o4)c23)cc1	-48	-1	49*	83*	0	20	100*	56*	Full FLuc ctr=-1
COc1ccc(/C=C/C(O)=C2/C(=O)NC3(C)CC2c2ccccc2O3)c(OC)c1OC (centres undefined)	10	-5	3	11	0	0	nt	nt
Cc1cccc2sc(NNC(=O)c3cc(-c4cccs4)nc4ccccc34)nc12	-7	nt	40*	82*	0	-6	51*	-1	Full FLuc ctr=61*
Cn1cc([N+](=O)[O-])c(C(=O)Nc2nc(-c3ccc(Cl)cc3)cs2)n1	4	nt	49*	94*	1	7	90*	71*	Full FLuc ctr=44*
COc1ccc(-n2ncc3c2CC(C)(C)CC3NC(=O)c2ocnc2C)cc1 (centres undefined)	-5	1	-1	15	1	-4	nt	nt
Cc1ccc2oc(C(=O)N(Cc3nccn3C)C(C)C)c(C)c2c1	-10	-14	0	21	0	-5	nt	nt
COc1ccc(C(CCN2CCCCC2)c2c(OC)cc(OC)c3c(-c4ccccc4)cc(=O)oc23)cc1 (centres undefined)	1	86*	42*	94*	-1	15	40	41*
Cc1nn(C(C)C(=O)NCCCN2CCCC2)c(=O)c2nn(-c3ccccc3)c(C)c12 (centres undefined)	2	-4	-2	22	0	-9	nt	nt
COc1cc2c3nnc(-c4ccc(F)cc4)c-3cn(Cc3ccccc3)c2cc1OC	-15	40	49*	100*	0	-5	94*	84*	Full FLuc ctr=57*
